For assay [1], the target named is Gonadotropin-releasing hormone receptor (Homo sapiens) (UniProt P30968). Kind of assay: Human gonadotropin-releasing hormone receptor (GnRHR) small molecule agonists, calcium flux assay in GnRHR-HEK293 cells (AID 1920063). Note: nearly all actives have a fitted effect of over 35% in size. In outline:
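Compounds dissolved in DMSO are pin-transferred onto dye-loaded GnRHR-HEK293 cells, which were seeded 18 h before at 37 C/5% CO2. Calcium signal is read as fluorescence intensity at 1 s intervals for 3 min.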
In general terms: Calcium assays in cells follow changes in intracellular calcium, usually with a dye or a luminescent sensor.

In assay [2] the target is KiSS-1 receptor (Homo sapiens) (UniProt Q969F8). Kind of assay: Human kisspeptin (KISS1R) small molecule agonists, calcium flux assay in KISS1R-HEK293 cells (AID 1920064; active = well fitted activation curve with a large enough effect in the repeat runs). In outline:
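Cell line: HEK293, stable human KISS1R. Dye loading 1 h at 37 C after 18 h culture. Read: kinetic fluorescence, 480/540 nm, 3 min at 1 s intervals.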

Assay [3] can be described thus: G protein-coupled receptor (GPCR) small molecule agonists, calcium flux assay: HEK293 wild type cell line counter screen (AID 1920065). In outline:
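Tox21 10K compounds, 15 concentrations each in triplicate, pin-transferred in DMSO onto dye-loaded cells; kinetic read at 480/540 nm for 3 min, 1 s intervals.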

Assay [4] can be described thus: p53 small molecule agonists, cell-based qHTS assay with human liver microsomes (AID 1963577).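 Note: p53 response element beta-lactamase reporter cells with liver microsomes plus NADPH.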 Put shortly:
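With metabolic activation: human liver microsomes (0.5 mg/mL final) plus NADPH (0.5 mg/mL final) added alongside compounds to p53RE-bla cells; 16 h 37 C exposure; beta-lactamase read by LiveBLAzer fluorescence.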
On the technique in general: In qHTS, concentration-response curves come from the screen itself.

The nature of assay [5]: p53 small molecule agonists, cell-based qHTS assay with rat liver microsomes (AID 1963578). Put shortly: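 Metabolic activation by rat liver microsomes and NADPH, each 0.5 mg/mL final, added right after compounds to p53RE-bla reporter cells (4,000/well, plated 5 h earlier). 16 h at 37 C, then LiveBLAzer substrate for 2 h at room temperature in the dark; fluorescence read-out.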

Assay [6] in a line: p53 small molecule agonists, cell-based qHTS assay with rat liver microsomes: qHTS cell viability counter screen (AID 1963580). Note: nearly all actives have a fitted effect of over 45% in size. In outline: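 After the beta-lactamase ratio was read, CellTiter-Glo was added to the same wells and luminescence measured at 30 min; cells had been treated 16 h at 37 C with compounds, rat liver microsomes and NADPH (0.5 mg/mL final each).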
For assay [7], the target named is 5-hydroxytryptamine receptor 2A (Homo sapiens) (UniProt P28223). Put plainly: 5-hydroxytryptamine receptor 2A (HTR2A) small molecule antagonists, cell-based qHTS assay (AID 1963586). Note: nearly all actives have a fitted effect of over 45% in size. Note: potency is the fitted concentration of half-maximal effect. In outline:
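CHO cells stably expressing human HTR2A were plated for 18 h at 37 C, then loaded with calcium dye for 1 h. Compounds were preincubated 5 min at room temperature before DOI (4 nM solution) was added. Kinetic fluorescence was read for 3 min.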

For assay [8] the target is unchanged. Put plainly: 5-hydroxytryptamine receptor 2A (HTR2A) small molecule agonists, cell-based qHTS assay (AID 1963587). Note: nearly all actives have a fitted effect of over 30% in size. In outline: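 CHO cells stably expressing human HTR2A, plated 18 h, loaded with calcium dye 1 h at 37 C. Agonist mode: compounds added and intracellular calcium fluorescence recorded kinetically for 2 min at 1 sec intervals.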
Assay [9] addresses Muscarinic acetylcholine receptor M1 (Homo sapiens) (UniProt P11229). Kind of assay: Cholinergic receptor muscarinic 1 (CHRM1) small molecule antagonists, cell-based qHTS assay (AID 1963588). Note: nearly all actives have a fitted effect of over 40% in size. Put shortly: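 Compounds were tested at 15 concentrations in three independent runs. Dye-loaded CHRM1-CHO cells were exposed 5 min at room temperature before stimulation by acetylcholine added at 50nM. Intracellular calcium was read kinetically on FDSS for 3 min.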

The target is the same in assay [10]. Kind of assay: Cholinergic receptor muscarinic 1 (CHRM1) small molecule agonists, cell-based qHTS assay (AID 1963589). Note: nearly all actives have a fitted effect of over 35% in size. Put shortly:
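Homogeneous fluorescence calcium flux, agonist mode. Human M1-expressing CHO cells; compound dosed at 15 concentrations, three independent runs; signal sampled every 1 sec.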

Assay [11] can be described thus: cAMP Responsive Elements (CRE) small molecule antagonists, cell-based qHTS assay (AID 1963591; active = well fitted inhibition curve with a large enough effect in the signal ratio in the repeat runs, not every such curve was filed as active; the % refers to the signal ratio; note: potency is the fitted concentration of half-maximal effect). In outline:
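First, CRE-bla HEK293T cells settled 18 h at 37 C. Next, compound and 0.25 uM final NKH477 were applied for 3 h. Last, LiveBLAzer B/G substrate was loaded for 2 h at room temperature.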

Assay [12] deals with Beta-2 adrenergic receptor (Homo sapiens) (UniProt P07550). Kind of assay: Adrenergic beta2 receptor (ADRB2) small molecule antagonists, cell-based qHTS assay (AID 1963592). Note: nearly all actives have a fitted effect of over 50% in size. Note: potency is the fitted concentration of half-maximal effect. In outline: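 Assay format: CHO-ADRB2 cells, 18-20hr seeding at 37C/5% CO2, then compound plus 1nM isoproterenol agonist mix for 0.5hr RT. Homogeneous time-resolved fluorescence cAMP detection after 1hr, expressed as 665/615 nm ratio.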
Sequence of Beta-2 adrenergic receptor (Homo sapiens) (P07550 whole entry, looked up): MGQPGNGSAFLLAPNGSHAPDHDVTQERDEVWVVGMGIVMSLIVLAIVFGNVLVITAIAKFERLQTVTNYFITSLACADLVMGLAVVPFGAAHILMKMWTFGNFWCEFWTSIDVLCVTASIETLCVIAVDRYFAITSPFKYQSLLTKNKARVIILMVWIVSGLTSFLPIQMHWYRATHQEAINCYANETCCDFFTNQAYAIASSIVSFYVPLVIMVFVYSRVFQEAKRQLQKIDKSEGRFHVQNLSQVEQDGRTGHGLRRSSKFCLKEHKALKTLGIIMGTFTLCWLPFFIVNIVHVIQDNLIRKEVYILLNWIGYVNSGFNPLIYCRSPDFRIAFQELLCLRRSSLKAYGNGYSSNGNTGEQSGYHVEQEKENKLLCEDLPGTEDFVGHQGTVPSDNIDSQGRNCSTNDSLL

The nature of assay [13]: p53 small molecule agonists, cell-based qHTS assay: qHTS cell viability counter screen (AID 1963581). Note: nearly all actives have a fitted effect of over 45% in size. In outline:
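ATP content measured by luminescence in HCT-116 p53RE-bla cells treated 16 h at 37 C, same wells as the reporter screen.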

The nature of assay [14]: p53 small molecule agonists, cell-based qHTS assay (AID 1963582; active = well fitted activation curve with a large enough effect in the signal ratio in the repeat runs, not every such curve was filed as active; the % refers to the signal ratio). Put shortly:
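16 h compound exposure (37 C) of p53 response element–bla cells, preceded by 5 h recovery at 37 C/5% CO2; read-out via LiveBLAzer B/G FRET substrate, 2 h RT, fluorescence intensity.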

In assay [15] the target is Beta-2 adrenergic receptor (Homo sapiens) (UniProt P07550). Kind of assay: Adrenergic beta2 receptor (ADRB2) small molecule agonists, cell-based qHTS assay (AID 1963593).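 Note: CHO cells stably overexpressing human ADRB2.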 In outline: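 CHO cells stably over-expressing ADRB2 were plated overnight at 37C, then dosed with compounds plus a stimulation mix containing 100uM IBMX and 25uM Ro-20-1724 for 0.5hr at room temperature. cAMP was measured by HTRF competition, 1hr.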

In assay [16] the target is D(2) dopamine receptor (Homo sapiens) (UniProt P14416). Put plainly: Dopamine D2 receptor (DRD2) small molecule agonists, cell-based qHTS assay (AID 1963594). Note: nearly all actives have a fitted effect of over 35% in size. In outline: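 HEK293 cells stably expressing human DRD2, pre-treated with PDE inhibitor Ro20-1724 (0.1 mM final) and compound 10 min at room temperature, then stimulated with NKH477 (200nM […]) for 30 min. cAMP read by HTRF (665/620 nm).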
Sequence of D(2) dopamine receptor (Homo sapiens) (P14416 whole entry, looked up): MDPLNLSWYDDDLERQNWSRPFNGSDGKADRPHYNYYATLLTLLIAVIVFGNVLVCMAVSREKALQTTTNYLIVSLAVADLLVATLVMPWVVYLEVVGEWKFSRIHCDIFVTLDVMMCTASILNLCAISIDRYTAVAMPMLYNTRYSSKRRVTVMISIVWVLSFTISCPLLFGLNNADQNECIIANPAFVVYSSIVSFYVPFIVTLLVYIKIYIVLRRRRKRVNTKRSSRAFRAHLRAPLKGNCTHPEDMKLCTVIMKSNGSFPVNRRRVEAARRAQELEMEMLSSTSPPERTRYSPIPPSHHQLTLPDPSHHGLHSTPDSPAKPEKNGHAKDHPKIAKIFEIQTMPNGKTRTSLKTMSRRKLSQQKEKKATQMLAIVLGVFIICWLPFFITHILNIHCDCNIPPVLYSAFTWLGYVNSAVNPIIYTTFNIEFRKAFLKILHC

Assay [17] has the same target. Put plainly: Dopamine D2 receptor (DRD2) small molecule antagonists, cell-based qHTS assay (AID 1963595; active = well fitted inhibition curve with a large enough effect in the signal ratio in the repeat runs, with a control signal flat; the % refers to the signal ratio). In outline:
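Readout: HTRF cAMP, cAMP-d2 competing with cellular cAMP for anti-cAMP cryptate, read after 1 h. Cells: DRD2-HEK293. Conditions: 0.1 mM Ro20-1724, 12 nM quinpirole, 200 nM NKH477, 30 min RT.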

The nature of assay [18]: cAMP Responsive Elements (CRE) small molecule agonists, cell-based qHTS assay (AID 1963590). Put shortly:
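HEK 293T cells stably bearing CRE-bla were plated at 2,000 cells per well and rested 18 h. Compounds, positive controls or DMSO were added for 3 h at 37 C. LiveBLAzer B/G substrate was then loaded for 2 h at room temperature.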

Assay [19] can be described thus: p53 small molecule agonists, cell-based qHTS assay with human liver microsomes: qHTS cell viability counter screen (AID 1963579). Note: potency is the fitted concentration of half-maximal effect; nearly all actives have a fitted effect of over 45% in size. In outline: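 Metabolic activation used human liver microsomes and NADPH, both 0.5 mg/mL final, over 16 hours at 37 C on p53RE-bla cells (4,000/well). Cytotoxicity measured by CellTiter-Glo luminescence, 30 min at room temperature.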

Inconclusive results are not listed. The source made the active and inactive calls. Unless noted, calls come from the whole dose curve.

Sequence of KiSS-1 receptor (Homo sapiens) (Q969F8 whole entry, looked up): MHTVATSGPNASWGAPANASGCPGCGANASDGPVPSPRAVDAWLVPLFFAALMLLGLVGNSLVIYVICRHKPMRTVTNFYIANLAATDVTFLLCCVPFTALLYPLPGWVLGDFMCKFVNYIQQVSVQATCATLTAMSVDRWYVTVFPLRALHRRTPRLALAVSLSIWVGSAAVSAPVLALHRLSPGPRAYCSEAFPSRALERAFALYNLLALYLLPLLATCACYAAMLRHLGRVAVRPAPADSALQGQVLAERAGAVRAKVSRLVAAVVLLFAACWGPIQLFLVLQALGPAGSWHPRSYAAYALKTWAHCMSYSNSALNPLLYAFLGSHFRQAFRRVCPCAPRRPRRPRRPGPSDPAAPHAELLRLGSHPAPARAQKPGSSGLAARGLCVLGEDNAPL
Sequence of Muscarinic acetylcholine receptor M1 (Homo sapiens) (P11229 whole entry, looked up): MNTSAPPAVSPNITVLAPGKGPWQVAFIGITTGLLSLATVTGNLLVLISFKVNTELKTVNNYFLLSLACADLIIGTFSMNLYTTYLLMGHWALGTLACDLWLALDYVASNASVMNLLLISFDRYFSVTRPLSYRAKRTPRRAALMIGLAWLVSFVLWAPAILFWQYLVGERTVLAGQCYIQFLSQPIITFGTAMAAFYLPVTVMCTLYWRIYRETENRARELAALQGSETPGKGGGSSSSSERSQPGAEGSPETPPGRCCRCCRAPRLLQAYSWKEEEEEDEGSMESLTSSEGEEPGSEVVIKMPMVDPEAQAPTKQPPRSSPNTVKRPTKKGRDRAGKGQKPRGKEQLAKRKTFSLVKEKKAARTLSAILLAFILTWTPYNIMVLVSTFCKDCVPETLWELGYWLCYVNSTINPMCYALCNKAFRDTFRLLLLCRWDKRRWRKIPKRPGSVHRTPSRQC
Sequence of 5-hydroxytryptamine receptor 2A (Homo sapiens) (P28223 whole entry, looked up): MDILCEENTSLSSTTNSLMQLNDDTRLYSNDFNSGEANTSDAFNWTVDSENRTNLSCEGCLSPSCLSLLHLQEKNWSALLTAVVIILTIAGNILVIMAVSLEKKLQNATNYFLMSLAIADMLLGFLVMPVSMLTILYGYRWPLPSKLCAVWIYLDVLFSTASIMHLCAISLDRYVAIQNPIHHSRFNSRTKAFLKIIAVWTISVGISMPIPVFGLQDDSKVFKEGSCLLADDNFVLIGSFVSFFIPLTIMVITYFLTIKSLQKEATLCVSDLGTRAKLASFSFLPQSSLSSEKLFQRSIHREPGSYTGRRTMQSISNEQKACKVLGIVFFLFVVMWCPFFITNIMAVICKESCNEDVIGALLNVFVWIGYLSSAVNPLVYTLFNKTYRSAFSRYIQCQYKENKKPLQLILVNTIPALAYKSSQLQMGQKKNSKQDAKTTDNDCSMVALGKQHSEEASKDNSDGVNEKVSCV
Sequence of Gonadotropin-releasing hormone receptor (Homo sapiens) (P30968 whole entry, looked up): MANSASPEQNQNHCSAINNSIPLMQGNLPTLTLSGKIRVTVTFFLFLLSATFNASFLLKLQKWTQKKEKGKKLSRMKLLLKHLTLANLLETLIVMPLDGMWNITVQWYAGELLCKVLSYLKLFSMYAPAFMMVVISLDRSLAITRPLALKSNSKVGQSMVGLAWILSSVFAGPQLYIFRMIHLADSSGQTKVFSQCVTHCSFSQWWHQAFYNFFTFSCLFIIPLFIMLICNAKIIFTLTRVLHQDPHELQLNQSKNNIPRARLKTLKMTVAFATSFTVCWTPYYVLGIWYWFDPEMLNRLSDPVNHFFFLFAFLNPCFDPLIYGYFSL

As to `O=CC=C(c1ccccc1)c1ccccc1`, the Potency result in assay [1], in assay [2], in [3], in assay [4], in assay [5] and in assay [6] was “inactive” throughout. Also, the Potency entry in assay [8], in [9], in [10] and in assay [12] was “inactive” each time. In addition, the Potency in [7] is 42.4 µM (active); in assay [11] it was 24.5 µM (active).
Take `CCCCc1oc2ccccc2c1C(=O)c1cc(I)c(OCCN(CC)CC)c(I)c1`: the Potency result in assay [1], in assay [2], in [3], in assay [13], in assay [14] and in [15] was “inactive” in each case. Also, the Potency result in assay [16] and in assay [17] was “inactive” throughout.
As to `O=C(O)CCn1c2c(c3ccccc31)C[C@H](NS(=O)(=O)c1ccc(F)cc1)CC2`, the Potency entry in [1], in assay [2], in [3], in assay [7], in assay [8] and in [9] was “inactive” each time. The Potency entry in [10], in [18], in assay [12] and in [16] was “inactive” in each case.
`CS(=O)(=O)c1ccc([C@@H](O)[C@@H](CF)NC(=O)C(Cl)Cl)cc1`: the Potency entry in assay [1], in [2], in assay [3], in assay [13], in assay [14] and in assay [7] was “inactive” in each case. Moreover, the Potency result in [8], in assay [9], in assay [10], in assay [18], in [11] and in [12] was “inactive” throughout. For the same compound, the Potency result in [15], in assay [16] and in [17] was “inactive” throughout.
For the compound `CN(C)CCCN1c2ccccc2CCc2ccccc21`, the Potency result in [1], in assay [2], in assay [3], in assay [8], in assay [11] and in assay [16] was “inactive” in each case. The Potency entry in assay [17] was “inactive”. Moreover, the Potency in assay [12] was 29.8 µM (active).
With `O=C(O)c1cn(C2CC2)c2cc(N3CCNCC3)c(F)cc2c1=O`, the Potency entry in assay [1], in assay [2], in [3], in [13], in assay [18] and in assay [11] was “inactive” in each case. Further, the Potency result in assay [16] and in assay [17] was “inactive” throughout.
In the case of `Cc1c(-c2ccc(O)cc2)n(Cc2ccc(OCCN3CCCCCC3)cc2)c2ccc(O)cc12`, the Potency result in [1], in assay [2], in assay [3], in assay [7], in [8] and in assay [10] was “inactive” in each case. Besides, the Potency result in assay [12] is “inactive”.
On to `Cc1ccc(Cl)c(N)c1Cl`, for which the Potency entry in [1], in [2], in assay [4], in assay [5], in [6] and in [13] was “inactive” each time. For the same compound, the Potency entry in assay [14], in [7], in [8], in assay [9], in assay [10] and in [18] was “inactive” throughout. Moreover, the Potency entry in assay [11], in [12], in [15], in assay [16] and in [17] was “inactive” throughout. Also, the Potency in assay [19] was 18.2 µM (active).

The record behind these values is PubChem BioAssay (Tox21).
